This note sets out measurements from paper PMC7862700, “An all-to-all approach to the identification of sequence-specific readers for epigenetic DNA modifications on cytosine”.

Assay in all cases: DAPPL (digital affinity profiling via proximity ligation, sequencing); 10 mM Tris-HCl pH 7.5, 50 mM NaCl, 1 mM DTT, 4% glycerol, room temperature, 30 min; GST-TFs on glutathione beads, 16-mer random dsDNA library, 0.1% formaldehyde crosslink after washing; high values mean tight binding
The target in one test is T1, FEV (Homo sapiens, UniProt Q99581 1-238).
T1 sequence: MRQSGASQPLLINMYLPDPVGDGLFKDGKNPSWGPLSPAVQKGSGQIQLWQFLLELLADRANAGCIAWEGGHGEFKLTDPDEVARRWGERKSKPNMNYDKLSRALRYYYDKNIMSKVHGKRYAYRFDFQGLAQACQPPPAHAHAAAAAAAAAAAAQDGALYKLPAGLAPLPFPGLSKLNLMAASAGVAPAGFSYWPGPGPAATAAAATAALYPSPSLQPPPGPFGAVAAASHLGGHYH
As to conditions: protein: recombinant; tags: N-terminal GST; dsDNA, one strand shown. A digest of the protocol: (§1)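 A tag-only sample was pooled with DNA-barcoded human transcription factors that had been expressed in yeast as GST fusions and captured on glutathione beads. The pools were incubated for 30 min at room temperature with 200 nmole of a random double-stranded 16-mer DNA library in Tris/NaCl/DTT/glycerol buffer, then washed, crosslinked with 0.1% formaldehyde, proximity-ligated (BsaI/T4 ligase, 1 h, 37 °C), PCR-amplified and sequenced on an Illumina NextSeq500. Binding signal is each hexamer's read frequency for a factor divided by its frequency for the tag-only sample.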

A further test deals with ETV5 (Homo sapiens, UniProt P41161 1-510). The conditions noted are these: protein: recombinant; tags: N-terminal GST; dsDNA, one strand shown. A digest of the protocol:
as §1

The target in a further test is HSF1 (Homo sapiens, UniProt Q00613 1-529). As to conditions: protein: recombinant; tags: N-terminal GST; chain copies: 3; dsDNA, one strand shown. A digest of the protocol:
as §1

The next test has as its target T2, SPIC (Homo sapiens, UniProt Q8N5J4 1-248).
T2 sequence: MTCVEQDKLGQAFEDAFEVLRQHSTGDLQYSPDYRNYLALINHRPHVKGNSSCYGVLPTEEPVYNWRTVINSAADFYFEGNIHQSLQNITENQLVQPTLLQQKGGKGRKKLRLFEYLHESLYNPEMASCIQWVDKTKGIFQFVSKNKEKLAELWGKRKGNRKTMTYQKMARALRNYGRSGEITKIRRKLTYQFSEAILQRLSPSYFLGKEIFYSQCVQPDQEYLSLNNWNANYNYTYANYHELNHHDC
As to conditions: protein: recombinant; tags: N-terminal GST; dsDNA, one strand shown. A digest of the protocol:
as §1

The target of a further test is ELF4 (Homo sapiens, UniProt Q99607 1-663). The conditions noted are these: protein: recombinant; tags: N-terminal GST; dsDNA, one strand shown. A digest of the protocol: as §1
A further test has as its target T3, ELK4 (Homo sapiens, UniProt P28324-2 1-405).
T3 sequence: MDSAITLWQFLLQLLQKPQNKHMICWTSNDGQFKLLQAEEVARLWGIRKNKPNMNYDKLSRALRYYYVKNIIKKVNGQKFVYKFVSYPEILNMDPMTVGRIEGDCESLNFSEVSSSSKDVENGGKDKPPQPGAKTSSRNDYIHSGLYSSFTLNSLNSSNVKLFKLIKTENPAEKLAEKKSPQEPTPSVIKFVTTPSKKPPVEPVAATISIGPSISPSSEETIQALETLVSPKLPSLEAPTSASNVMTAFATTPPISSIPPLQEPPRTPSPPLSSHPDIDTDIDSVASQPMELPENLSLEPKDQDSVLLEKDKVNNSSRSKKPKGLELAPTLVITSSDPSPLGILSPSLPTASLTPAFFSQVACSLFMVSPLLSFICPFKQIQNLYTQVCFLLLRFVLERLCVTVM
As to conditions: protein: recombinant; tags: N-terminal GST; dsDNA, one strand shown. A digest of the protocol: as §1

The target in a further test is T4, ETV2 (Homo sapiens, UniProt O00321 1-342).
T4 sequence: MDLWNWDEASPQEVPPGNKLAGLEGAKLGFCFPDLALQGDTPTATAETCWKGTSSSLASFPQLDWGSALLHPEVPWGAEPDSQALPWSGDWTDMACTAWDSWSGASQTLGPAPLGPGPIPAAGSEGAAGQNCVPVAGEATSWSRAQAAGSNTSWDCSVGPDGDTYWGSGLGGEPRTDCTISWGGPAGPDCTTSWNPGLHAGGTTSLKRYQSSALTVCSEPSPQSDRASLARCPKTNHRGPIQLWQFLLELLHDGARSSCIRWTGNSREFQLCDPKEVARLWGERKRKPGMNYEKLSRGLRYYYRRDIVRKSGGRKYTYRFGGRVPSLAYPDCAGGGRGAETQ
The conditions noted are these: protein: recombinant; tags: N-terminal GST; dsDNA, one strand shown. A digest of the protocol:
as §1

A further test deals with T5, ELF3 (Homo sapiens, UniProt P78545 1-371).
T5 sequence: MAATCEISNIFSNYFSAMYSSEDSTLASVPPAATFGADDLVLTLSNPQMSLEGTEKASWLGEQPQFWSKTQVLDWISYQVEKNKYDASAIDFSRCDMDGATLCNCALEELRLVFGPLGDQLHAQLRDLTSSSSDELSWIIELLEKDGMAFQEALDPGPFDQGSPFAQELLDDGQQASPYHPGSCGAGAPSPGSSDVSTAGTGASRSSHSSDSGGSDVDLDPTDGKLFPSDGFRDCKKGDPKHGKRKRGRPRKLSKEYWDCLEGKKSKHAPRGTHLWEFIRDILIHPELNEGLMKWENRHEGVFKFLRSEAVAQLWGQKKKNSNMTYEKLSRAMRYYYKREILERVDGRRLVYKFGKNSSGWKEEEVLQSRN
The conditions noted are these: protein: recombinant; tags: N-terminal GST; dsDNA, one strand shown. A digest of the protocol: as §1

The next test concerns the target CRX (Homo sapiens, UniProt O43186 1-299). As to conditions: protein: recombinant; tags: N-terminal GST; dsDNA, one strand shown. A digest of the protocol: as §1
The target in a further test is ETV1 (Homo sapiens, UniProt P50549 1-477). The conditions noted are these: protein: recombinant; tags: N-terminal GST; dsDNA, one strand shown. A digest of the protocol:
as §1

Chain of ETV1 (P50549 whole entry): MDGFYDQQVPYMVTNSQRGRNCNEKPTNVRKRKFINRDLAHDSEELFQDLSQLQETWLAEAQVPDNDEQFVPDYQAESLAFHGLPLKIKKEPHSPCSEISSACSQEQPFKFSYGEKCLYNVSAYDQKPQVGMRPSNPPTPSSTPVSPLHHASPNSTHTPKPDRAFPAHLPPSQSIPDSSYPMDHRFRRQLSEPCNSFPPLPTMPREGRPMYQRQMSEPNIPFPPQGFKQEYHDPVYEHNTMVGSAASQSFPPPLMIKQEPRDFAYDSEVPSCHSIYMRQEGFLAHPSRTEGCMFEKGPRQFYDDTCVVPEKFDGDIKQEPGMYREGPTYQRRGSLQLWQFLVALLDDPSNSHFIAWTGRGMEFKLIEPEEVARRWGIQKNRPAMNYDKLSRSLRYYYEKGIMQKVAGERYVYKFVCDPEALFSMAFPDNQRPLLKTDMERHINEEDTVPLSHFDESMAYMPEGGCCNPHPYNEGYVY
Chain of ELF4 (Q99607 whole entry): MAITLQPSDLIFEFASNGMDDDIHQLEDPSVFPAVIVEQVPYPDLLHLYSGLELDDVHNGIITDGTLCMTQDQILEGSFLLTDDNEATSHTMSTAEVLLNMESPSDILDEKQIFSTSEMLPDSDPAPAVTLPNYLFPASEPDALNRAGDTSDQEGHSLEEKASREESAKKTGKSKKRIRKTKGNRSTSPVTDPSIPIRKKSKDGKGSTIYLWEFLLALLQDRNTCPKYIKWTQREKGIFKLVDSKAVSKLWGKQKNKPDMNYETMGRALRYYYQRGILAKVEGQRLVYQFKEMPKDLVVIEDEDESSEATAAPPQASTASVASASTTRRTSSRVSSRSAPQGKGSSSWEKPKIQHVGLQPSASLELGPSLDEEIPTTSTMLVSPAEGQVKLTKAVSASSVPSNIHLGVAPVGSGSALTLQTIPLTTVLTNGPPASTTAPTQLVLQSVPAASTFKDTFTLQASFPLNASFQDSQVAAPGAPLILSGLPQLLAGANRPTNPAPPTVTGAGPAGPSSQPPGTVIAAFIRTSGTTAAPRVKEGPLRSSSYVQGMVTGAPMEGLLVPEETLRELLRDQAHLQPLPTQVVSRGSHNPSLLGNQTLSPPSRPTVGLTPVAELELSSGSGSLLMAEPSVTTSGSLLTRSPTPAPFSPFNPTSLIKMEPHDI
Chain of CRX (O43186 whole entry): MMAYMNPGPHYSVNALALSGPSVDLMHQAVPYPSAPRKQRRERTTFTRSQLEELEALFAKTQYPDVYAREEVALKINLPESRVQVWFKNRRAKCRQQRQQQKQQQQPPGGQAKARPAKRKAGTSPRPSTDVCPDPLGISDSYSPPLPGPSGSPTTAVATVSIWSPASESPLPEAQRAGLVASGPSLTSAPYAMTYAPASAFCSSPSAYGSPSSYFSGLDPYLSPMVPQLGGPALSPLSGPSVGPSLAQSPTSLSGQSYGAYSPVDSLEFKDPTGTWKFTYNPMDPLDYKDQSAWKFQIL
Chain of HSF1 (Q00613 whole entry): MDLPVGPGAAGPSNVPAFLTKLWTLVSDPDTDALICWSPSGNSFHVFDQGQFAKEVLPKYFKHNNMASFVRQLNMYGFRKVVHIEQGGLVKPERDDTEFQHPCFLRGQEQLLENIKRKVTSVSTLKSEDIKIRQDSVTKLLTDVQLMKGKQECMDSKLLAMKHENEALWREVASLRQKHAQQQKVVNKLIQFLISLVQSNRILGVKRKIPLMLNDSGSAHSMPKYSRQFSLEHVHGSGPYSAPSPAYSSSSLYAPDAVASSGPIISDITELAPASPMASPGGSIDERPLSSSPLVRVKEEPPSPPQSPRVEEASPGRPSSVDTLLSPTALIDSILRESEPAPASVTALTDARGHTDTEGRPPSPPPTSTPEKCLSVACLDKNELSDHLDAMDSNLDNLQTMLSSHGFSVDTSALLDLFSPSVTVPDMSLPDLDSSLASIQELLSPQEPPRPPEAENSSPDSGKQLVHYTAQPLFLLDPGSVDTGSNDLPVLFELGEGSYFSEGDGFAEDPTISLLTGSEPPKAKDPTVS
Chain of ETV5 (P41161 whole entry): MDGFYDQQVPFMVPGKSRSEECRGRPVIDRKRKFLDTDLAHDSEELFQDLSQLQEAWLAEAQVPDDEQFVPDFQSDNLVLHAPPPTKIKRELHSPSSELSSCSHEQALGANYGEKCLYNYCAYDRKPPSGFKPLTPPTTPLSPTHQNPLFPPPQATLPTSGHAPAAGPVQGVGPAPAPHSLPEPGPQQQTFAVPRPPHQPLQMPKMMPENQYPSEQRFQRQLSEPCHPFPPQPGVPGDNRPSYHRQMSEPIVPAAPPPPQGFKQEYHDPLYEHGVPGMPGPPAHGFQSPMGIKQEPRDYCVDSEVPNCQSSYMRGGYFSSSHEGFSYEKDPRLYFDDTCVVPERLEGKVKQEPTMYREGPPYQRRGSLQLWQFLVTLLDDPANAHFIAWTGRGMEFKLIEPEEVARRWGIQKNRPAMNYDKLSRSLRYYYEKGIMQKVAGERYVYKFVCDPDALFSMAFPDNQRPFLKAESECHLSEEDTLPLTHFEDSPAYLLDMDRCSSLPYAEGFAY

Regarding AGCTCT, the binding signal was 1.19 fold enrichment (6-mer frequency, TF over GST control) with FEV; 1.15 fold enrichment (6-mer frequency, TF over GST control) with ETV5; 1.25 fold enrichment (6-mer frequency, TF over GST control) with HSF1; 1.24 fold enrichment (6-mer frequency, TF over GST control) in the test with SPIC; 1.21 fold enrichment (6-mer frequency, TF over GST control) with ELF4; 1.22 fold enrichment (6-mer frequency, TF over GST control) with ELK4. The binding signal with ETV2 was 1.14 fold enrichment (6-mer frequency, TF over GST control); with ELF3, 1.21 fold enrichment (6-mer frequency, TF over GST control); in the test with CRX, 1.41 fold enrichment (6-mer frequency, TF over GST control); with ETV1, 1.25 fold enrichment (6-mer frequency, TF over GST control).
For the sequence CCGAAT, the binding signal with FEV is 1.16 fold enrichment (6-mer frequency, TF over GST control); with ETV5 it was 1.14 fold enrichment (6-mer frequency, TF over GST control); in the test with HSF1 it was 1.64 fold enrichment (6-mer frequency, TF over GST control); with SPIC, 1.29 fold enrichment (6-mer frequency, TF over GST control); with ELF4, 1.16 fold enrichment (6-mer frequency, TF over GST control); in the test with ELK4, 1.06 fold enrichment (6-mer frequency, TF over GST control). In addition, the binding signal is 1.12 fold enrichment (6-mer frequency, TF over GST control) with ETV2; 1.16 fold enrichment (6-mer frequency, TF over GST control) with ELF3; 1.33 fold enrichment (6-mer frequency, TF over GST control) with CRX; 1.19 fold enrichment (6-mer frequency, TF over GST control) with ETV1.
Turning to CTCTAT, the binding signal with FEV is 1.11 fold enrichment (6-mer frequency, TF over GST control); with ETV5 it was 1.15 fold enrichment (6-mer frequency, TF over GST control); with HSF1, 1.11 fold enrichment (6-mer frequency, TF over GST control); in the test with SPIC, 1.05 fold enrichment (6-mer frequency, TF over GST control); with ELF4, 1.18 fold enrichment (6-mer frequency, TF over GST control); with ELK4, 1.19 fold enrichment (6-mer frequency, TF over GST control). The binding signal with ETV2 was 1.21 fold enrichment (6-mer frequency, TF over GST control); with ELF3 it was 1.2 fold enrichment (6-mer frequency, TF over GST control); with CRX, 1.1 fold enrichment (6-mer frequency, TF over GST control); with ETV1, 1.13 fold enrichment (6-mer frequency, TF over GST control).
Consider CCTCGA, for which the binding signal with FEV is 1.21 fold enrichment (6-mer frequency, TF over GST control); with ETV5, 1.27 fold enrichment (6-mer frequency, TF over GST control); with HSF1, 1.75 fold enrichment (6-mer frequency, TF over GST control); in the test with SPIC it was 1.29 fold enrichment (6-mer frequency, TF over GST control); with ELF4 it was 1.35 fold enrichment (6-mer frequency, TF over GST control); with ELK4, 1.38 fold enrichment (6-mer frequency, TF over GST control). In addition, the binding signal was 1.55 fold enrichment (6-mer frequency, TF over GST control) in the test with ETV2; 1.25 fold enrichment (6-mer frequency, TF over GST control) with ELF3; 1.26 fold enrichment (6-mer frequency, TF over GST control) with CRX; 1.15 fold enrichment (6-mer frequency, TF over GST control) with ETV1.
For ATCTGG, the binding signal is 1.23 fold enrichment (6-mer frequency, TF over GST control) with FEV; 1.11 fold enrichment (6-mer frequency, TF over GST control) with ETV5; 2.08 fold enrichment (6-mer frequency, TF over GST control) in the test with HSF1; 1.1 fold enrichment (6-mer frequency, TF over GST control) with SPIC; 1.22 fold enrichment (6-mer frequency, TF over GST control) in the test with ELF4; 1.31 fold enrichment (6-mer frequency, TF over GST control) in the test with ELK4. For the same sequence, the binding signal is 1.23 fold enrichment (6-mer frequency, TF over GST control) in the test with ETV2; 1.23 fold enrichment (6-mer frequency, TF over GST control) in the test with ELF3; 1.65 fold enrichment (6-mer frequency, TF over GST control) with CRX; 1.24 fold enrichment (6-mer frequency, TF over GST control) with ETV1.
As for AAAACT, the binding signal was 1.16 fold enrichment (6-mer frequency, TF over GST control) with FEV; 1.15 fold enrichment (6-mer frequency, TF over GST control) with ETV5; 1.18 fold enrichment (6-mer frequency, TF over GST control) with HSF1; 1.23 fold enrichment (6-mer frequency, TF over GST control) with SPIC; 1.21 fold enrichment (6-mer frequency, TF over GST control) with ELF4; 1.1 fold enrichment (6-mer frequency, TF over GST control) in the test with ELK4. Also, the binding signal is 1.19 fold enrichment (6-mer frequency, TF over GST control) with ETV2; 1.12 fold enrichment (6-mer frequency, TF over GST control) with ELF3; 1.16 fold enrichment (6-mer frequency, TF over GST control) with CRX; 1.13 fold enrichment (6-mer frequency, TF over GST control) with ETV1.
Consider ATACCC, for which the binding signal in the test with FEV was 1.17 fold enrichment (6-mer frequency, TF over GST control); with ETV5, 1.16 fold enrichment (6-mer frequency, TF over GST control); in the test with HSF1, 1 fold enrichment (6-mer frequency, TF over GST control); with SPIC it was 1.2 fold enrichment (6-mer frequency, TF over GST control); in the test with ELF4 it was 1.13 fold enrichment (6-mer frequency, TF over GST control); with ELK4, 1.16 fold enrichment (6-mer frequency, TF over GST control). The binding signal was 1.24 fold enrichment (6-mer frequency, TF over GST control) in the test with ETV2; 1.16 fold enrichment (6-mer frequency, TF over GST control) with ELF3; 1.2 fold enrichment (6-mer frequency, TF over GST control) with CRX; 1.23 fold enrichment (6-mer frequency, TF over GST control) with ETV1.
